# High-throughput results as filed in PubChem BioAssay.
# Pf Dd2 inh: inhibitors of Plasmodium falciparum Dd2 growth; P. falciparum Dd2 growth, SYBR Green, 72 h; active compounds read low; hit rate 2.3% among 94,000; activity change, % at 10 µM; in the data active = activity change below about -80%
# C diff HTS: blocks growth of Clostridium difficile; growth activity, negative = inhibition, % at 16 µg/mL (by protocol); Clostridium difficile clinical isolate growth, OD600, 24 h; active compounds read low; hit rate 0.25% among 86,000; AID 1259249;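 active = mean growth activity at or below -80% and every replicate also at or below -80%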;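 also: 0% = DMSO wells and -100% = levofloxacin 16 µg/mL wells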
# Tcruzi prolif: T. cruzi proliferation inhibition; T. cruzi beta-gal in NIH3T3, GalScreen luminescence, 90 h; AID 624255; inhibition, % at 8.34 µM; hit rate 5.9% among 77,000;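 active = mean inhibition above about 93%, with at least 55% of replicates each passing it, limit read from the data, passing the limit was not always enough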
# * hit, by the source's call; · = not tested or not shown. Shown are actives, neighbours in structure and some others; about 6.7% of the full set was active somewhere.
SMILES,Pf Dd2 inh,C diff HTS,Tcruzi prolif
COc1ccc(NC(=O)Nc2ccc3c(c2)C(=O)N([C@H](C)CO)C[C@@H](C)[C@H](CN(C)CC2CC2)OCCCC[C@H](C)O3)cc1,14,1,·
C[C@@H]1CN([C@H](C)CO)C(=O)c2cc(NC(=O)Nc3ccc(F)cc3)ccc2O[C@@H](C)CCCCO[C@H]1CN(C)Cc1ccc(C(F)(F)F)cc1,-82*,·,94
C[C@@H]1CN([C@H](C)CO)C(=O)Cc2cc(NC(=O)C3CC3)ccc2O[C@@H]1CN(C)CC1CCCCC1,6,-11,12
CCC(=O)Nc1ccc2c(c1)OC[C@H](C)N(C(=O)c1ccc(F)cc1)C[C@H](C)[C@@H](OC)CN(C)C2=O,10,-4,·
C[C@H]1CCCCO[C@@H](CN(C)C(=O)Nc2ccccc2)[C@@H](C)CN([C@@H](C)CO)C(=O)c2cc(NC(=O)Nc3ccc(C(F)(F)F)cc3)ccc2O1,-15,-9,·
CCCN(C)C[C@H]1Oc2cc(C#Cc3ccccc3)ccc2S(=O)(=O)N([C@@H](C)CO)C[C@H]1C,-59,0,60
CC(C)CC#Cc1ccc([C@@H]2[C@@H](CO)N3C(=O)CN(C(=O)c4cccc(F)c4)C[C@@H]23)cc1,-47,-1,·
C[C@H](CO)N1C[C@H](C)[C@H](CN(C)C(=O)Nc2ccc(F)cc2)Oc2ccc(NS(=O)(=O)c3cn(C)cn3)cc2CC1=O,41,-5,-12
O=C(C1CCCC1)N1C[C@@H]2[C@H](c3ccccc31)[C@H](CO)N2C(=O)c1cccnc1,-1,-1,1
O=C(NCC1CC1)[C@@H]1[C@@H](CO)[C@@H]2Cn3c(ccc(-c4cncnc4)c3=O)[C@@H]2N1C(=O)NC1CCCC1,·,0,-29
CC(=O)N1CCCCN2[C@@H](CO)[C@H](c3ccc(C#Cc4ccccc4F)cc3)[C@@H]2C1,-4,-2,88
C[C@H]1CN([C@@H](C)CO)C(=O)c2c(c3ccccc3n2C)-c2ccccc2CO[C@@H]1CN(C)Cc1ccc(-c2ccccc2)cc1,-92*,17,·
COc1ccccc1C(=O)N1C[C@@H]2[C@H](c3ccccc31)[C@@H](CO)N2C(=O)C1CCCCC1,-28,-4,23
C[C@@H]1CN([C@H](C)CO)C(=O)c2cc(C#CC3CCCCC3)cnc2O[C@H]1CN(C)S(=O)(=O)c1ccc(F)cc1,-41,2,86
C[C@@H]1CN([C@@H](C)CO)S(=O)(=O)c2ccc(C3=CCCCC3)cc2O[C@@H]1CN(C)CC1CC1,-50,·,51
O=C(NCC[C@@H]1CC[C@H](NC(=O)C2CC2)[C@@H](CO)O1)c1cnccn1,5,-3,·
O=C(CN1CCOCC1)NCC[C@@H]1CC[C@H](NC(=O)c2ccccc2F)[C@@H](CO)O1,23,·,-23
N#C[C@@H]1[C@H](c2ccccc2/C=C/c2ccccc2)[C@H](CO)N1S(=O)(=O)c1ccc(F)cc1,-91*,91,·
CCCN(C)C[C@@H]1Oc2ncc(-c3cccc(C#N)c3)cc2C(=O)N([C@H](C)CO)C[C@H]1C,-52,-9,-28
C/C=C/c1ccc([C@H]2[C@@H](CNC(C)C)N(C(=O)c3ccccn3)[C@H]2CO)cc1,3,-3,17
CO[C@@H]1CN(C)C(=O)c2ccc(NS(C)(=O)=O)cc2OC[C@@H](C)N(Cc2cncnc2)C[C@H]1C,25,·,-9
C[C@H]1CN([C@@H](C)CO)C(=O)c2c(c3ccccc3n2C)-c2ccccc2CO[C@@H]1CN(C)C(=O)Nc1cccc(C(F)(F)F)c1,-94*,12,·
Cc1ccc(NC(=O)Nc2ccc3c(c2)C(=O)N(C)[C@H]2CC[C@H](CC(=O)O)O[C@@H]2CO3)cc1,8,2,11
O=C(C[C@H]1CC[C@H]2[C@@H](COC[C@H](O)CN2C(=O)Nc2ccc(F)cc2)O1)NCCc1ccncc1,-3,·,49
C/C=C/c1ccc([C@H]2[C@@H](CO)N(C(=O)CC)[C@H]2CN(C)Cc2cncnc2)cc1,-14,11,·
SMILES,Pf Dd2 inh,C diff HTS,Tcruzi prolif
C[C@H]1CN([C@@H](C)CO)S(=O)(=O)c2ccc(-c3ccccc3)cc2O[C@H]1CN(C)C(=O)Nc1ccccc1F,-81*,·,45
COc1ccc(S(=O)(=O)N(C)C[C@@H]2OCCCC[C@@H](C)Oc3ccc(NC(=O)Nc4ccccc4)cc3C(=O)N([C@@H](C)CO)C[C@@H]2C)cc1,-83*,-1,74
OC[C@@H]1[C@H](c2ccc(C3=CCCCC3)cc2)[C@@H](CNC2CCCC2)N1CC1CC1,-92*,20,·
C[C@H](CO)N1C[C@H](C)[C@H](CN(C)C(=O)[C@H](C)c2ccccc2)OCc2ccccc2-c2c(n(C)c3ccccc23)C1=O,-91*,5,·
C[C@@H]1CCCCO[C@H](CN(C)Cc2ccc(C(=O)O)cc2)[C@H](C)CN([C@H](C)CO)C(=O)c2cc(NC(=O)Nc3cccc4ccccc34)ccc2O1,-53,-3,22
Cc1ccc(S(=O)(=O)Nc2ccc3c(c2)C(=O)N([C@H](C)CO)C[C@@H](C)[C@H](CN(C)S(=O)(=O)c2ccc(Cl)cc2)OCCCC[C@@H](C)O3)cc1,-81*,-1,55
Cc1ccc(S(=O)(=O)N[C@H]2C=C[C@@H](CC(=O)NCc3ccccc3F)O[C@@H]2CO)cc1,22,·,-5
O=C(C[C@@H]1CC[C@H](NC(=O)c2ccncc2)[C@H](CO)O1)Nc1ccc(-c2ccccc2)cc1,10,-4,·
OC[C@@H]1[C@H](c2ccc(-c3ccc(F)cc3)cc2)[C@@H](CNC2CCCC2)N1CCC(F)(F)F,-97*,44,·
COc1cccc(C(=O)Nc2ccc3c(c2)OC[C@@H](C)N(C(C)=O)C[C@@H](C)[C@@H](OC)CN(C)C3=O)c1,4,·,9
C[C@H](CO)N1C[C@H](C)[C@@H](CN(C)C(=O)Nc2ccc3c(c2)OCO3)OCCCC[C@H](C)Oc2ccc(NC(=O)Nc3ccc(C(F)(F)F)cc3)cc2C1=O,-57,8,91
Cc1ccccc1S(=O)(=O)N1CC(=O)N2[C@H](C1)[C@@H](c1ccc(C#Cc3ccccc3)cc1)[C@@H]2CO,-82*,-1,·
COc1ccc(S(=O)(=O)N(C)C[C@H]2Oc3ccc(NC(=O)C4CC4)cc3CC(=O)N([C@@H](C)CO)C[C@H]2C)cc1,-14,1,34
CCCC(=O)Nc1ccc2c(c1)C(=O)N(C)[C@H]1CC[C@H](CC(=O)OC)O[C@H]1CO2,-10,0,-3
C/C=C/c1ccc2c(c1)O[C@@H](CN(C)C(=O)c1ccccc1F)[C@@H](C)CN([C@H](C)CO)S2(=O)=O,-19,1,-21
C[C@@H]1CCCCO[C@@H](CN(C)S(=O)(=O)c2cccs2)[C@H](C)CN([C@H](C)CO)C(=O)c2cc(NC(=O)c3ccccc3)ccc2O1,-67,12,66
C[C@@H]1CN([C@@H](C)CO)C(=O)c2cccc(NC(=O)C3CC3)c2O[C@@H]1CN(C)Cc1ccncc1,14,0,61
CN1c2ccc(Br)cc2[C@@H]2[C@@H](CCN2C(=O)Nc2cccc(F)c2)[C@@H]1CO,-59,5,73
COc1ccc(-c2ccccc2[C@H]2[C@@H](C#N)N(C(=O)C3CCCC3)[C@H]2CO)cc1,-98*,-3,·
COc1ccccc1NC(=O)N(C)C[C@H]1Oc2ncc(C#CC(C)C)cc2C(=O)N([C@H](C)CO)C[C@H]1C,-1,1,29
